This is a sample that favours compounds with a hit; in the whole collection about 1.2% have one here.
PKA-R1A activ: activators of PKA-R1A holoenzyme, primary screen, biochemical, fluorescence polarization, Cy5-IP20, bovine R1A, mouse PKAc. AID 504707, 2011. activation, % at 11.4 µM. PKA-R1A dissociation; scaled: DMSO 0%, 113 µM cGMP 100%. cAMP-dependent protein kinase type I-alpha regulatory subunit (Bos taurus) + …. 0.083% of 340,000 active;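 active means percent activation above the mean of all tested compounds plus 3 SD, cut at about 19% in these data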;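 further: higher means more PKAc released from R1A so a rise in polarization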
PKA-R2B activ: activators of PKA-R2B holoenzyme, primary screen, biochemical, fluorescence polarization, Cy5-IP20, human. PKA-R2B holoenzyme dissociation; R2B truncated from residue 108, S112A mutant; 0% DMSO only, 100% 113 µM cGMP. activation, % at 11.4 µM. 0.079% of 340,000 active;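 active means activation above a cutoff set at the mean over all compounds plus 3 SD, cut at about 18% in these data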;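 further: higher means more holoenzyme dissociation and a rise in polarization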
PG9 Ab binder: binders of HIV-1 gp120 antibody PG9, primary screen, biochemical, TR-FRET; HIV-1 gp120 / PG9 antibody interaction; TR-FRET gp120-PG9 antibody binding; inhibition, % at 6.7 µM; 0.43% of 360,000 active; AID 624416, 2012; in the data active means inhibition above about 8.5%
NR1D1 modulator: modulators of Rev-erb alpha DNA binding, primary screen, biochemical, FITC-DNA, fluorescence polarization, uHTS; 0.79% of 370,000 active; activity, % at 10 µM; Rev-erbα–FITC-DNA binding, 90 min; Nuclear receptor subfamily 1 group D member 1 (Homo sapiens), P20393;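 active means activity above about 14%, limit read from the data; passing the limit was not always enough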;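 further: 0% = DMSO wells with 35 nM protein and 100% = DMSO wells with 750 nM protein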
Target sequence (P20393 whole entry, looked up): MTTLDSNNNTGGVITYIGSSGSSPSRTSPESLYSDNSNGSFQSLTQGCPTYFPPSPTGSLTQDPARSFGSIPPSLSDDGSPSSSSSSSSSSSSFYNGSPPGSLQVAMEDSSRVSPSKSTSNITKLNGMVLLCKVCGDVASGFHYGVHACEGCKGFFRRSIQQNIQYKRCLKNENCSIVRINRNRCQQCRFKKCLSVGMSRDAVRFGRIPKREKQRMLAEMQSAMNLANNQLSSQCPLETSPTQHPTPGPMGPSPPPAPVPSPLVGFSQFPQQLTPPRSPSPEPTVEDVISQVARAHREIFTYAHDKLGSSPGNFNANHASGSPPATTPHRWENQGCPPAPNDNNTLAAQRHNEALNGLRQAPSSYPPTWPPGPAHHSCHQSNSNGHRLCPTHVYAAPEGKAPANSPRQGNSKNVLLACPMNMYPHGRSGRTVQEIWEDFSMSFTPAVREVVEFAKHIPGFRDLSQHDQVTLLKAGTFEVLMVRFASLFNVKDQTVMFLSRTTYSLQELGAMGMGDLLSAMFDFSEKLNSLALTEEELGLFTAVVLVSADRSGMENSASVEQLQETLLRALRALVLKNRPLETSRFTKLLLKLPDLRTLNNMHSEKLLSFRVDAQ
NR1D1 mod conf: modulators of Rev-erb alpha DNA binding, confirmation, biochemical, FITC-DNA, fluorescence polarization, single point | shares compounds with NR1D1 modulator | 90 min | activation, % at 25 µM | 61% of 3,000 active;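 active means activation at or above a set limit, or at least 3 SD above the negative control mean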;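 further: 0% = 35 nM protein with DMSO and 100% = 750 nM protein high control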
RORg counter: modulation of RORgamma DNA binding, dose response, counter-screen for Rev-erb alpha modulator project, biochemical, fluorescence polarization, FITC-DNA; shares compounds with NR1D1 modulator; purified RORgamma protein-FITC-DNA binding; IC50, µM; 8% of 910 active;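 active means Compounds whose fitted half-maximal concentration for disrupting protein-DNA binding is below 10 micromolar; the record names Rev-erb in its text, so the target is in doubt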
* hit, by the source's call.

What do the screens show for `CC(C)(C)OC(=O)NCc1ccccc1/C=C/S(=O)(=O)NC1CCCC1`?
NR1D1 modulator: -5

What do the screens show for `CCC[C@H]1[C@@H](OC(=O)NCc2cccs2)CC[C@@]23CCCN2C(=O)CCC[C@@H]13`?
NR1D1 modulator: 6

How did CCOC(=O)[C@H](CCc1ccccc1)N[C@@H](C)C(=O)N1C(=O)N(C)C[C@H]1C(=O)O do in these assays?
NR1D1 modulator: 1

Results for CC(COc1ccccc1)NC(C)[C@H](O)c1ccc(O)cc1 (stereo not given in full) ?
NR1D1 modulator: 4

How did Cc1ccc(Cn2cc(CN3[C@H](c4ccccc4)COc4cc(Br)ccc4S3(=O)=O)nn2)cc1 do in these assays?
NR1D1 modulator: 2

What do the screens show for `Cc1nn(-c2ccc(F)cc2)c2sc(C(=O)N3CCCCCC3)cc12`?
PKA-R1A activ: -10; PKA-R2B activ: -8; PG9 Ab binder: -2; NR1D1 modulator: -1

Results for O=c1oc(-c2ccc(O)c(O)c2)cc2cccc(O)c12 ?
PKA-R1A activ: 2; PKA-R2B activ: -13; PG9 Ab binder: 0; NR1D1 modulator: -1

What do the screens show for `CCOC(=O)c1sc(NC(=S)NC(=O)c2cccc(OC)c2)nc1C`?
PKA-R1A activ: 0; PKA-R2B activ: 5; PG9 Ab binder: -2; NR1D1 modulator: 94*; NR1D1 mod conf: 38*; RORg counter: >40

What do the screens show for `O=C(NCCc1c[nH]c2ccccc12)OCc1cn(Cc2c(F)cccc2F)nn1`?
NR1D1 modulator: -6

Results for Cc1sc2nc(COC(=O)CNC(=O)c3ccc(F)cc3Cl)[nH]c(=O)c2c1C ?
NR1D1 modulator: -7

How did C=CCn1cc(/C=C/c2cc[n+](C)cc2)c2ccccc21 do in these assays?
PKA-R1A activ: -6; PKA-R2B activ: -7; PG9 Ab binder: -9; NR1D1 modulator: 168*; NR1D1 mod conf: 143*; RORg counter: >40

How did COC(=O)C1CN(Cc2cn(Cc3ccc(Cl)cc3)nn2)CCS(=O)(=O)N1Cc1ccc(C)cc1 (stereo not given) do in these assays?
NR1D1 modulator: -5

How did O=C(O)CSc1nnc(-c2cccs2)n1-c1ccc(Cl)cc1 do in these assays?
PKA-R1A activ: -3; PKA-R2B activ: -8; PG9 Ab binder: 1; NR1D1 modulator: 0

Results for CC1(C)C2CCC1(C)C(O)C2 (stereo not given) ?
NR1D1 modulator: 0

Results for COc1cc(C2C(C(C)=O)=C(O)C(=O)N2CCN(C)C)ccc1O (stereo not given) ?
PKA-R1A activ: -6; PKA-R2B activ: 3; PG9 Ab binder: -1; NR1D1 modulator: -3

What do the screens show for `CCCCOC(=O)c1cc(C)nc2ccc(Br)cc12`?
PKA-R1A activ: 4; PKA-R2B activ: -7; PG9 Ab binder: 7; NR1D1 modulator: 44*; NR1D1 mod conf: 33*; RORg counter: >40

Results for CCN1C(=O)c2cccc3c(Cl)ccc(c23)C1=O ?
PKA-R1A activ: -4; PKA-R2B activ: -2; PG9 Ab binder: 1; NR1D1 modulator: 41*; NR1D1 mod conf: 30*

How did Clc1ccc(-c2ccnc(Oc3ccc4ccccc4c3)n2)cc1 do in these assays?
PKA-R1A activ: -6; PKA-R2B activ: 4; PG9 Ab binder: -2; NR1D1 modulator: 4

How did CC(C)Cn1c(=O)c(C(=O)Nc2ccccc2S(N)(=O)=O)c(O)c2ccccc21 do in these assays?
PKA-R1A activ: -3; PKA-R2B activ: -2; PG9 Ab binder: 4; NR1D1 modulator: 56*; NR1D1 mod conf: 29*

Results for C(=C\c1ccccc1)/CSc1nnc(COc2ccccc2)n1Cc1ccco1 ?
NR1D1 modulator: -1

How did O=S(=O)(N1CCCCC1)N1CCN(CC(O)COc2ccc3cc(Br)ccc3c2)CC1 (stereo not given) do in these assays?
PKA-R1A activ: -17; PKA-R2B activ: 1; PG9 Ab binder: 12*; NR1D1 modulator: 100*; NR1D1 mod conf: 49*; RORg counter: inactive

How did Cc1cc(C)cc(N2CC(O)=C(c3nc4ccccc4c(=O)[nH]3)C2=N)c1 do in these assays?
PKA-R1A activ: -7; PKA-R2B activ: -4; PG9 Ab binder: 6; NR1D1 modulator: 21*; NR1D1 mod conf: 33*; RORg counter: >40

What do the screens show for `O=C(N1CCC(n2nc(-c3ccccc3)oc2=O)CC1)C1(c2ccccc2)CCCC1`?
NR1D1 modulator: -2

How did O=C(OCCN1CCOCC1)c1ccc(O)cc1 do in these assays?
PKA-R1A activ: 10; PKA-R2B activ: 2; PG9 Ab binder: -3; NR1D1 modulator: 14*; NR1D1 mod conf: 2

What do the screens show for `CSc1ccc(CCNC(=O)c2cc(-c3ccccc3)c(N3CCOCC3)s2)cc1`?
PKA-R1A activ: -3; PKA-R2B activ: 8; PG9 Ab binder: 2; NR1D1 modulator: 67*; NR1D1 mod conf: 51*; RORg counter: inactive

What do the screens show for `CC(=O)OCC(=O)[C@@]1(O)[C@@H](C)CC2C3CCC4=CC(=O)C=C[C@]4(C)[C@@]3(F)[C@@H](O)C[C@@]21C` (stereo not given in full)?
NR1D1 modulator: -10

How did CCOC(=O)[C@@]12CCCC3=C1N(CCC3)C(=O)[C@H]2CC(=O)NCCCN1CCCC1=O do in these assays?
NR1D1 modulator: -1

How did CC(C)Cn1c(SC(C)C(=O)Nc2ccc3c(c2)OCCO3)nc2ccccc2c1=O (stereo not given) do in these assays?
PKA-R1A activ: -8; PKA-R2B activ: -8; PG9 Ab binder: 0; NR1D1 modulator: -3

What do the screens show for `CCCCCC[C@@H](CCC)C(=O)O`?
NR1D1 modulator: 0

What do the screens show for `COc1cc(N2N=C(c3ccccc3)CC2c2ccccc2)c(C=O)cc1C=O` (stereo not given)?
PKA-R1A activ: 2; PKA-R2B activ: -1; PG9 Ab binder: 1; NR1D1 modulator: 107*; NR1D1 mod conf: 75*; RORg counter: >40

How did CCc1cc2cc(C)ccc2nc1SCC(=O)NC1CCCC1 do in these assays?
PKA-R1A activ: -7; PKA-R2B activ: -14; PG9 Ab binder: 1; NR1D1 modulator: 32*; NR1D1 mod conf: 35*; RORg counter: >40

How did COc1ccc(C(=O)NC2CCN(CC(=O)NC3CCCCC3)CC2)cc1 do in these assays?
PKA-R1A activ: 10; PKA-R2B activ: -8; PG9 Ab binder: -2; NR1D1 modulator: 5

How did COc1ccc(C(=O)NC(=S)Nc2ccc3c(c2)Cc2ccccc2-3)cc1 do in these assays?
PKA-R1A activ: -2; PKA-R2B activ: -9; PG9 Ab binder: 1; NR1D1 modulator: 24*; NR1D1 mod conf: 1
